Measured values from PubChem BioAssay (NCATS).
Inconclusive results are not listed. The source made the active and inactive calls. Unless noted, calls come from the whole dose curve; as a rule, active = well fitted curve in the direction sought with a large enough effect; inconclusive = small, poorly fitted or top-dose-only effect, or another doubt; inactive = no such curve, though single readings can be large; an effect the other way counts as inactive or inconclusive.

Legend:
[1] = target: Aldehyde dehydrogenase, mitochondrial (Homo sapiens) (UniProt P05091); test: qHTS for Inhibitors of the Aldehyde Dehydrogenase Family (ALDH2) Confirmatory screens (AID 2061303; active = well fitted inhibition curve with a large enough effect; title and protocol of this record describe different tests; note: nearly all actives have a fitted effect of over 45% in size; note: potency is the fitted concentration of half-maximal effect)
[2] = target: Aldehyde dehydrogenase, mitochondrial (Homo sapiens) (UniProt P05091); test: qHTS for Inhibitors of the Aldehyde Dehydrogenase Family (ALDH2) Primary screen (AID 2061308); note: nearly all actives have a fitted effect of over 55% in size; note: potency is the fitted concentration of half-maximal effect
[3] = target: Retinaldehyde dehydrogenase 3 (Homo sapiens) (UniProt P47895); test: qHTS for Inhibitors of the Aldehyde Dehydrogenase Family (ALDH1A3) Confirmatory screens (AID 2061311); note: nearly all actives have a fitted effect of over 60% in size; note: potency is the fitted concentration of half-maximal effect
[4] = target: Retinaldehyde dehydrogenase 3 (Homo sapiens) (UniProt P47895); test: qHTS for Inhibitors of the Aldehyde Dehydrogenase Family (ALDH1A3) Primary screen (AID 2061315)
[5] = target: Aldehyde dehydrogenase 1A1 (Homo sapiens) (UniProt P00352); test: qHTS for Inhibitors of the Aldehyde Dehydrogenase Family (ALDH1A1) Confirmatory screens (AID 2061316); note: nearly all actives have a fitted effect of over 65% in size; note: potency is the fitted concentration of half-maximal effect
[6] = target: Retinal dehydrogenase 2 (Homo sapiens) (UniProt O94788); test: qHTS for Inhibitors of the Aldehyde Dehydrogenase Family (ALDH1A2) Confirmation screens (AID 2061314); note: nearly all actives have a fitted effect of over 65% in size; note: potency is the fitted concentration of half-maximal effect
[7] = BET inhibitor-based combinations targeting novel dependencies in MECOM-rearranged (r) AML: OCI-AML3 cell line (AID 2202232); details: Potency: OCI-AML3 viability; note: potency is the fitted concentration of half-maximal effect; nearly all actives have a fitted effect of over 35% in size
Method in brief: (§1)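 Viability of cells (500 per well) is scored by luminescent CellTiter-Glo at 48 hr post-dosing. Eleven-point titrations are normalized to DMSO and empty controls and reduced to AUC values.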

[8] = BET inhibitor-based combinations targeting novel dependencies in MECOM-rearranged (r) AML: HNT-34 cell line (AID 2202234); note: potency is the fitted concentration of half-maximal effect; nearly all actives have a fitted effect of over 35% in size
Method in brief: (§2)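 Using pin-tool transfer, drugs were added in 11 doses to cells (500/well), incubated 48 hr, and assessed with CellTiter-Glo. Z-AUC is a mean-centring transformation applied separately to each screened line.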

[9] = BET inhibitor-based combinations targeting novel dependencies in MECOM-rearranged (r) AML: UCSD-AML1 cell line (AID 2202235); note: potency is the fitted concentration of half-maximal effect; nearly all actives have a fitted effect of over 40% in size
Method in brief: as §2

[10] = BET inhibitor-based combinations targeting novel dependencies in MECOM-rearranged (r) AML: AML-194 cell line (AID 2202237; note: potency is the fitted concentration of half-maximal effect; nearly all actives have a fitted effect of over 40% in size)
Method in brief: as §1

[11] = target: Retinaldehyde dehydrogenase 3 (Homo sapiens) (UniProt P47895); test: qHTS for Inhibitors of the Aldehyde Dehydrogenase Family (ALDH1A3) Validation screen (AID 2061312); note: potency is the fitted concentration of half-maximal effect; nearly all actives have a fitted effect of over 45% in size

Measured: Potency

Cc1c(Cl)cccc1NS(=O)(=O)c1cc2c(cc1F)NC(=O)CC2
inactive: [1] | [2] | [3] | [4] | [5]

Cc1cc(C)nc(NC(=S)N2CCN(c3cncc4ccccc34)CC2)c1
active: [3] 22.5 µM | [5] 5.65 µM
inactive: [1] | [2] | [4]

Cc1c(C(=O)OCC2CCCO2)[nH]c2c1C(=O)CCC2 (stereo not drawn)
inactive: [1] | [2] | [4]
active: [6] 28.3 µM | [5] 3.18 µM

COc1ccc(C2Nc3ccccc3C(=O)N2Cc2ccccc2)cc1COc1ccc(C)cc1 (stereo not drawn)
inactive: [2] | [4]
active: [1] 3.98 µM | [6] 5.65 µM

COc1ccc(C2Nc3ccccc3C(=O)N2Cc2ccccc2)cc1COc1ccc(F)cc1 (stereo not drawn)
inactive: [1] | [2] | [4] | [5]
active: [6] 15.9 µM

Cc1ccc(OCCn2c(CCNC(=O)c3cccc(N)c3)nc3ccccc32)cc1
inactive: [1] | [2] | [6] | [4] | [5]

COc1ccc(C2Nc3ccccc3C(=O)N2Cc2ccccc2)cc1COc1ccccc1OC (stereo not drawn)
active: [6] 8.96 µM
inactive: [1] | [2] | [4]

O=S1(=O)CCN(Cc2cc(NCC3CCOCC3)c3[nH]c(-c4ccccc4)cc3c2)CC1
inactive: [1] | [2] | [5]
active: [3] 11.3 µM

CNc1oc(-c2ccc3c(c2)OCCO3)nc1C#N
inactive: [1] | [2] | [6] | [4]

CC(=O)NC(C)c1cc(Cl)c2cccnc2c1O (stereo not drawn)
inactive: [1] | [2] | [4]
active: [6] 28.3 µM

[O-][n+]1onc(-c2ccccc2)c1/C=N/O
inactive: [1] | [2] | [6] | [4] | [5]

CC(CC(C)O[C@@H]1O[C@H](CO)[C@@H](O)[C@H](O)[C@H]1O)OC(=O)/C=C/c1ccc(O)cc1 (stereo partly drawn)
inactive: [1] | [2] | [6] | [4]

O=C(O)CN1C(=O)N/C(=C\c2cccn2-c2ccc(P(=O)(O)O)cc2)C1=O
inactive: [1] | [2] | [3] | [4]
active: [5] 7.98 µM

COc1ccc(C(=O)N(Cc2ccco2)Cc2cccs2)c(O)c1
active: [6] 22.5 µM | [5] 12.7 µM
inactive: [1] | [2] | [4]

NC(=O)C1CCN(c2nc(-c3ccc4occc(=O)c4c3)cs2)CC1
inactive: [1] | [2] | [6] | [4]

O=[S+]([O-])(NCC#CCSc1nnc(-c2cccc3ccccc23)o1)c1ccc(F)cc1
inactive: [1] | [2] | [6] | [4]

Cc1ccc(-c2cc(C(=O)Nc3cccc(S(N)(=O)=O)c3)c3ccccc3n2)cc1C
inactive: [1] | [2] | [6] | [4]

Cc1nnc(CN(C)c2ncnc3ccc(-c4ccc5c(c4)OCO5)cc23)o1
inactive: [1] | [2] | [4]
active: [3] 20.1 µM | [5] 14.2 µM

COc1ccc(C2Nc3ccccc3C(=O)N2Cc2cccnc2)cc1COc1ccc(NC(C)=O)cc1 (stereo not drawn)
active: [1] 15.8 µM | [6] 10.1 µM
inactive: [2] | [4]

c1cn2cc(-c3ccc4cn[nH]c4c3)nc(Nc3ccc(N4CCOCC4)cc3)c2n1
inactive: [1] | [2] | [3] | [4] | [5]
active: [7] 5.25 µM | [8] 4.17 µM | [9] 10.5 µM | [10] 1.32 µM

O=C1c2ccccc2NC(c2ccc(-c3ccc(-c4ccccc4)cc3)o2)N1O (stereo not drawn)
inactive: [4]
active: [1] 3.57 µM | [2] 1.58 µM | [6] 5.65 µM | [5] 4 µM

N#CNC(=O)c1ccc(-n2cccc2/C=C2\NC(=O)N(CC(=O)Nc3cccc(F)c3)C2=O)cc1
inactive: [1] | [2] | [3] | [4] | [5]

NC(=O)C1CCN(c2nc(-c3ccc4c(c3)OCCO4)cs2)CC1
inactive: [1] | [2] | [6] | [4]

O=c1nc(-c2ccccn2)sc2ccccc12
active: [2] 15.8 µM | [11] 2.82 µM | [5] 1.13 µM
inactive: [1] | [6] | [4]

CC(C)(O)C1CC=C(C(=O)OCC2OC(Oc3c(O)cc(C(=O)O)cc3O)C(O)C(O)C2O)CC1 (stereo not drawn)
inactive: [1] | [2] | [6] | [4]
